# Rab9 promoter act = qHTS Assay for Rab9 Promoter Activators; Huh7 Rab9 promoter-luciferase reporter, luminescence, 24 h; 2.8% of 320,000 active; Potency, µM (top dose mostly 9.22 µM), actives largely listed as activators; also: nearly all actives have a fitted effect of over 60% in size
#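 Rab9 promoter-driven luciferase in stably transfected Huh7 cells; 1500 cells/well rested 2 h, exposed to compound in DMSO for 24 h at 37 °C, 5% CO2. Luminescence read 10 min after adding luciferase reagent at ambient temperature.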
# FLuc modulator = qHTS profiling assay for firefly luciferase inhibitor/activator using purifed enzyme and Km concentrations of substrates (counterscreen for miR-21 project); purified FLuc, Km substrates, luminescence inhibition; Potency, µM (highest dose often 57.5 µM), hits mostly inhibitors; 6.9% of 360,000 active; also: nearly all actives have a fitted effect of over 55% in size
# Target sequence (P08659 whole entry, looked up): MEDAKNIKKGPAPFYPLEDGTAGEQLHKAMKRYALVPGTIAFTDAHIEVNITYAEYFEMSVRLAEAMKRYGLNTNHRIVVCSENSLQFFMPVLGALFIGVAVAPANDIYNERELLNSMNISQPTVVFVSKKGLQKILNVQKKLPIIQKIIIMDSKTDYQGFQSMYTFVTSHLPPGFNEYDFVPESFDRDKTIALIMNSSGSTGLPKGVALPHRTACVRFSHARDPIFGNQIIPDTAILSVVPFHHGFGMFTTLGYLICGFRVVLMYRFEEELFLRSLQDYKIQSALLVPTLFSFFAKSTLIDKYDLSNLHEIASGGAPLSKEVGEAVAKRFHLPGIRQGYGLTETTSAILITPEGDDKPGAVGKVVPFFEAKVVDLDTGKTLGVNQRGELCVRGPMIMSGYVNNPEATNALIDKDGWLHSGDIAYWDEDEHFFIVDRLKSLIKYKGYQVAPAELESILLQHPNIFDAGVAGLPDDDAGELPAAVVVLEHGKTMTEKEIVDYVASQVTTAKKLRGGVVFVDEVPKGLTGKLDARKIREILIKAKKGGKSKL
#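 Purified P. pyralis luciferase, 10 nM final, with Km-level 10 uM D-luciferin and 10 uM ATP in 50 mM Tris acetate pH 7.5, 10 mM Mg acetate, 0.01% Tween-20, 0.05% BSA; 6-point qHTS titration about 60 µM downward; luminescence read.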
# SMN2 splice up = qHTS Assay for Enhancers of SMN2 Splice Variant Expression. AID 1458, 2008. Potency, µM (highest dose often 46.1 µM), most hits filed as activators. 2.8% of 210,000 active. HEK293 SMN2-luciferase splicing reporter, luminescence, 30-36 h; also: nearly all actives have a fitted effect of over 55% in size
#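 qHTS luciferase splicing reporter: luminescence rises when SMN2 exon 7 is included in transfected HEK293 cells. Compound exposure lasted 30-36 h at 37C, with 4.5 mM final sodium butyrate as control, followed by a ONE-Glo read.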
# ELG1 genotoxic = qHTS screen for small molecules that induce genotoxicity in human embryonic kidney (HEK293T) cells expressing luciferase-tagged ELG1; HEK293T ELG1-luciferase reporter, luminescence, 16 h; Potency, µM (highest dose often 46 µM), usual class: activators; 1.3% of 330,000 active; AID 504466, 2011; also: nearly all actives have a fitted effect of over 60% in size
#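 Quantitative HTS format in 1536-well plates. HEK293T ELG1-luciferase reporter cells receive test compound and are incubated 16 hr at 37 °C, 5% CO2; ONE-Glo added, 30 min room temperature, then luminescence read.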
# ELG1 repair inh = qHTS screen for small molecules that inhibit ELG1-dependent DNA repair in human embryonic kidney (HEK293T) cells expressing luciferase-tagged ELG1 | HEK293T ELG1-luciferase reporter, luminescence, 16 h; DNA damage induced by 5-fluorouridine | Potency, µM (titrated, usually from 46.1 µM), actives largely listed as inhibitors | 2.3% of 330,000 active | AID 504467, 2011; also: nearly all actives have a fitted effect of over 55% in size
#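 Luminescence from the luciferase reporter, measured 30 min after ONE-Glo reagent at room temperature, was the read-out. Beforehand, 2,000 cells per well were exposed for 16 hr at 37 °C to 5-fluorouridine together with compound or vehicle.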
# NPC1 prom act = qHTS Assay for NPC1 Promoter Activators | Huh7 NPC1 promoter luciferase reporter, 24 h | Potency, µM (series often up to 9.22 µM), actives largely listed as activators | 2.4% of 320,000 active; also: nearly all actives have a fitted effect of over 60% in size
#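 Luciferase expression driven by the NPC1 promoter was measured in stably transfected Huh7 cells after a 24 h compound incubation, using a luciferase reagent and a luminescence read.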
# Numbers stand for hits; . = inactive; ? = inconclusive; / = not tested or not shown. In the library only some 9.3% were active in any assay of this set; here they are far more common. Calls follow the shape of the dose curve; as a rule, active = well fitted curve in the direction sought with a large enough effect; inconclusive = small, poorly fitted or top-dose-only effect, or another doubt; inactive = no such curve, though single readings can be large; an effect the other way counts as inactive or inconclusive.
SMILES,Rab9 promoter act,FLuc modulator,SMN2 splice up,ELG1 genotoxic,ELG1 repair inh,NPC1 prom act
CCOc1ccc(C(=O)Nc2ccc3c(c2)OCCO3)cc1,0.4µM,2.1µM,/,2.3µM,?,0.5µM
O=C(O)c1ccc2nc(-c3cc4cc(F)ccc4oc3=O)[nH]c2c1,/,5.4µM,/,/,/,/
O=C(CCc1ccccn1)N1CCCC(N2CCN(c3ccc(F)cc3)CC2)C1 (stereo unspecified),.,.,/,.,.,.
COc1cccc(-c2nc(NC(C)(C)C)c3ccccc3n2)c1O,.,.,/,.,?,.
COc1ccc(C(=O)c2cc3cccc(OC)c3o2)cc1,3.16µM,9.53µM,14.1µM,?,?,3.16µM
Cc1ccc(C(=O)Nc2ccc(F)cc2F)o1,.,.,.,.,?,.
Cc1cc(C)c(NC(=O)CSc2nc3[nH]ncc3c(=O)[nH]2)c(C)c1,.,.,.,.,.,.
O=C(O)c1c2c(nc3ccccc13)-c1ccccc1CC2,.,11µM,/,.,.,.
COCCn1c(C)cc(C(=O)COC(=O)c2ccc([N+](=O)[O-])o2)c1C,.,12µM,.,.,?,.
CSc1ccc(CNC(=O)C2CCC(=O)N(Cc3cccc(F)c3)C2)cc1 (stereo unspecified),.,.,/,.,.,.
COc1cc(O)c(C(=O)/C=C/c2ccccc2)c(OC)c1,.,11µM,.,.,?,.
COc1ccc(OCC2c3cc(OC)c(OC)cc3CCN2C(=O)c2c(F)cccc2F)cc1 (stereo unspecified),/,.,/,/,/,/
CC(/C=N/NC(=O)c1nnn(-c2nonc2N)c1C)=C\c1ccccc1,.,?,/,?,.,.
O=C(NCCCN1CCOCC1)c1cc(-c2ccc(Br)cc2)on1,.,?,.,.,?,.
Oc1ccc(/C=N/n2c(COc3ccccc3)n[nH]c2=S)c(O)c1,.,.,/,.,.,.
CCc1ccc(NC(=O)N(Cc2c[nH]c3ccccc23)C2CCCCCC2)cc1,/,.,5µM,/,/,/
O=C(CSc1nnc(SCc2ccc(Cl)cc2)s1)N/N=C/c1c[nH]c2ccccc12,.,.,.,.,.,.
O=C(Nc1ccc2c(c1)OCO2)N1CCN(S(=O)(=O)c2ccc(Cl)cc2)CC1,.,.,.,.,.,.
CCOc1ccc(NC(=O)/C(C#N)=C/c2cn(CC(=O)O)c3ccccc23)cc1,.,19µM,/,.,?,.
O=C(NNC(=S)Nc1ccccc1)c1ccc2ncccc2c1,?,?,.,.,.,.
CCOC(=O)C1=C(c2ccccc2)c2ccccc2N(S(=O)(=O)C(F)(F)F)C1C(=O)OCC (stereo unspecified),/,/,/,.,16µM,/
CCNC(=O)c1ccccc1-c1nc(-c2ccccc2Cl)no1,.,19µM,.,.,.,.
CCN(CC)S(=O)(=O)c1ccc2oc(C(=O)NCc3ccc(F)cc3)c(C)c2c1,.,.,.,.,12µM,.
Cc1[nH]c2ccccc2c1SCC(=O)NNC(=O)Nc1ccc(OC(F)(F)F)cc1,.,.,/,.,?,.
O=C(COc1ccc(Cl)cc1Cl)N1CCCCCC1,.,?,.,.,?,.
SMILES,Rab9 promoter act,FLuc modulator,SMN2 splice up,ELG1 genotoxic,ELG1 repair inh,NPC1 prom act
COc1ccc(C(=O)NNC(=O)C23CC4CC(CC(C4)C2)C3)cc1OC,.,.,/,.,.,.
Cc1nn(CC(C)C)c(=S)[nH]c1=O,.,.,5.6µM,.,.,.
COc1ccccc1Oc1ccc(N/C=C/C(=O)c2ccco2)cc1,1.4µM,5.4µM,11µM,?,?,3.2µM
CN(C)c1nc(N)nc(CSc2nc3cc(Cl)ccc3o2)n1,?,?,.,7.31µM,?,?
Cc1cc(CNC(=O)c2cccnc2Cl)c2ccccc2n1,.,.,.,.,5.17µM,.
CCc1ccc(C(=O)NC(CCSC)C(=O)OC)cc1 (stereo unspecified),.,19µM,.,.,.,.
CC(=O)Nc1cccc(NC(=O)COc2ccc3c(c2)OCO3)c1,.,9.5µM,/,.,?,.
CCCc1ccc(/C=C2\C(=O)c3ccccc3C(O)=C2C(=O)OCC)cc1,.,3.4µM,10µM,?,?,.
CSc1nnc2c(n1)OC(c1cccc(O)c1Cl)Nc1ccccc1-2 (stereo unspecified),/,.,.,/,/,/
CCc1ccc(OCc2nc(-c3ccccn3)no2)c(Br)c1,0.4µM,0.54µM,0.5µM,?,?,0.32µM
CCOC(=O)C1(CC2CC2)CCN(S(=O)(=O)/C=C/c2ccccc2)CC1,.,.,/,.,.,.
CC(=O)c1c(C)nc(-c2ccc(Cl)cc2)nc1N,3.2µM,6.7µM,10µM,4.1µM,?,3.5µM
Cc1c(C(=O)OCC(C)(C)CN(C)C)oc2ccccc12,.,19µM,.,?,?,.
C[C@H](CO)N1C[C@H](C)[C@@H](CN(C)CC2CCCCC2)Oc2ccc(NC(=O)CCN3CCOCC3)cc2C1=O,/,/,/,.,.,/
Cc1cccc(C)c1OCC(O)CN1CCC(CN2C(=O)c3cccc4cccc(c34)C2=O)CC1 (stereo unspecified),.,.,/,.,23µM,.
COc1ccc(C(=O)Nc2ccc3c(c2)N(C2CCCC2)C(=O)c2ccccc2S3)cc1OC,/,.,/,/,/,/
CCCCOC(=O)C(C#N)c1nc2ccccc2nc1N1CCOCC1 (stereo unspecified),.,.,.,.,20.6µM,.
CCC(=O)N1CCC2(CC1)Oc1ccc(Cl)cc1C(=O)C21CC(c2ccc(Cl)cc2)=NO1 (stereo unspecified),.,.,/,.,10.3µM,.
O=C(OCC(=O)N1CCCCCC1)c1cccs1,?,13µM,?,?,?,?
CN(C)CCN1CC(O)=C(c2nc3ccccc3s2)C1=N,.,.,/,.,.,.
Cc1nn(-c2ccccc2)c(C)c1/C=N/NC(=O)c1cc(-c2cccs2)[nH]n1,.,13.5µM,.,.,?,.
COc1cccc(NC(=O)c2oc3ccc(S(=O)(=O)N4CCC5(CC4)OCCO5)cc3c2C)c1,/,.,/,/,/,/
COc1cc(C(=O)OCC(=O)N2c3ccccc3NC(=O)C2(C)C)ccc1OCC(C)C,.,.,/,.,?,.
O=C(Nc1ccc2ncccc2c1)c1cccc(Br)c1,2.5µM,11µM,/,?,?,?
Cn1c(=O)c(=O)n(C)c2cc(S(=O)(=O)N3CCC(Cc4ccccc4)CC3)ccc21,.,.,.,.,.,.
CCS(=O)(=O)c1nc(S(=O)(=O)c2ccc(C)cc2)c(NCC(C)C)s1,/,.,.,/,/,/
Cc1cccc(-c2noc(-c3ccccc3OCC(=O)Nc3ccccc3[N+](=O)[O-])n2)c1,/,.,/,/,/,/
COc1ccc(NC(=O)N2CCc3ccccc32)cc1,0.4µM,1.7µM,3.2µM,?,?,0.63µM
CCCn1c(N)c(C(=O)CSc2n[nH]c(-c3ccccc3F)n2)c(=O)n(C)c1=O,.,.,/,.,?,.

# Compound activity deposited in PubChem by National Center for Advancing Translational Sciences (NCATS).
